# From PubChem
# WT yeast gro inh = growth inhibition of WT yeast, mitochondrial fusion screen. mitochondrial fusion phenotypic screen, WT strain. AID 1362. actives 2.1% (n = 190,000). inhibition, % at 10 µM; in the data active means inhibition above about 58%; tested in S. cerevisiae
# Arbovirus inh = antivirals against arbovirus infection; actives 0.37% (n = 200,000); inhibition, % at 10 µM; arbovirus infection cell-based antiviral screen; in the data active means inhibition above about 30%
# PERK inh = blocks human PERK kinase; Q9NZJ5; CHO PERK-DD fusion, SEAP luminescence translation reporter; inhibition, % at 5.6 µM; actives 0.17% (n = 220,000);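 active means inhibition above the mean inhibition of all tested compounds plus 3 SD, set separately per screening campaign, cut at about 2.9% in these data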;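 further: PERK kinase domain activated by AP20187 dimerizer at 100 nM; 0% = DMSO with dimerizer and 100% = rapamycin at 8.4 µM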
# ROMK primary = modulators of human ROMK potassium channel. Tet-inducible ROMK, thallium flux fluorescence; actives lie on both sides. actives 2% (n = 130,000). B-score at 10 µM. P48048. AID 1918;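 active means signal ratio slope over the read window, or its plate-corrected B-score, at least 3 SD from the plate mean, either direction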;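 further: B-score of the F/F0 ratio slope over 7 to 12 s after thallium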
# Target sequence (P48048 whole entry, looked up): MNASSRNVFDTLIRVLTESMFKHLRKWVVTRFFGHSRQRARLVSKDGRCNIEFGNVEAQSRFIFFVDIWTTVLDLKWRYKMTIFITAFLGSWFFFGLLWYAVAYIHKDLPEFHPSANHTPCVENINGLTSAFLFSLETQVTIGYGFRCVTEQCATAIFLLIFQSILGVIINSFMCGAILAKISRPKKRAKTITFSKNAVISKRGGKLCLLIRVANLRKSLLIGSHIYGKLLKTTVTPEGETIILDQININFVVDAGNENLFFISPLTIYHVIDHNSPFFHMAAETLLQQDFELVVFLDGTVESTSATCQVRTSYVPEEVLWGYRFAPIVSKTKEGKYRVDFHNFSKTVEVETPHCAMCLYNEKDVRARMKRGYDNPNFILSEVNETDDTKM
# * marks the source's active call; other numbers are inactive results; nt = no result given. The list is not random: actives were taken first. Their share in the collection is about 3.3%.
SMILES,WT yeast gro inh,Arbovirus inh,PERK inh,ROMK primary
CC(C1CC2CCC1C2)n1c(-c2ccco2)n[nH]c1=S (centres undefined),72*,14,1,0.83
COc1ccc(-c2cc3nc(-c4ccccc4)cc(N4CCC5(CC4)OCCO5)n3n2)cc1,-2,5,-2,-0.41
Cc1sc2ncn(CCn3cnc4sc(C)c(C)c4c3=O)c(=O)c2c1C,2,6,0,-0.05
S=c1[nH]nc(C2CC2c2ccc(Cl)cc2)n1-c1ccc(Cl)cc1 (centres undefined),76*,13,1,nt
S=C(Nc1ccccc1)N1CCCCCCC1,-3,2,0,0.16
CCOC(=O)c1ccc(Oc2nc(OC)nc(N(C)C)n2)cc1,-6,-2,0,nt
Cc1cccc(-n2ncc3c(NCc4ccccc4)ncnc32)c1,10,-12,0,nt
COCCn1c(SCc2nnc(-c3ccccc3)o2)nc2sc3c(c2c1=O)CCC3,97*,-6,0,-0.68
CCn1c(SCc2nc3scc(-c4ccccc4)c3c(=O)[nH]2)nnc1-c1cccs1,-9,0,-1,nt
CCCN1C(=O)c2ccccc2NC1c1ccc(C)cc1 (centres undefined),-3,3,0,-0.98
CCCOC(=O)c1ccc(NC(=O)c2cn(CC)c3nc(C)ccc3c2=O)cc1,9,-1,0,nt
CCOC(=O)c1cc(-c2ccccc2)sc1NC(=O)CSc1nnnn1C,-7,6,-1,nt
CN(C)C(/C=C/Nc1ccc(Br)cc1)=C(C#N)C#N,-8,0,1,nt
COc1ccc(N=Nc2nc3cc(Br)c(Br)cc3n2C)c(OC)c1,61*,-33,0,nt
CC[C@H](C)[C@@H](NC(=O)O[C@@H]1C(=O)c2cc(Br)ccc2O[C@H]1c1cccc(OC)c1)C(=O)OC,37,8,0,0.15
CCSC1=NC(C)(C)C=C(/C=C/c2ccc(Cl)cc2Cl)N1,60*,-35,-2,-0.45
CCCCNC(=S)N/N=C/C1=CCC2CC1C2(C)C (centres undefined),70*,6,0,-0.87
CCc1ccc(NC(=O)CSc2nc3ccccc3c(=O)n2CCCN2CCC(C)CC2)cc1,79*,-23,1,-2.5
Cc1ccc(C(=O)N/C(=C/c2ccc(-c3cc(C(F)(F)F)ccc3Cl)o2)C(=O)NCc2cccnc2)cc1,-12,-16,1,-0.95
O=C(Nc1ccc(Cl)cc1C(=O)Nc1ccccn1)c1ccco1,25,-1,-1,nt
COc1ccc(CNC(=S)NC(C)CCc2ccccc2)cc1 (centres undefined),71*,22,-1,-0.26
Fc1ccc(CO/N=C/C2=C(Cl)c3ccccc3CC2)cc1,58*,7,-1,1.5
CN1N=C(C(F)(F)F)CC1=O,2,15,0,0.3
Fc1ccc2nc(Nc3nc4c(F)cc(F)cc4s3)sc2c1,26,25,2,nt
O=[N+]([O-])c1ccc(O)c(/C=N/NC(=S)Nc2ccc(Cl)cc2Cl)c1,nt,nt,0,2.9*
SMILES,WT yeast gro inh,Arbovirus inh,PERK inh,ROMK primary
Cc1cc(NCCCn2ccnc2)n2ncc(-c3ccc(Cl)cc3)c2n1,64*,-32,-1,nt
CN(CCCC(=O)NCc1ccco1)S(=O)(=O)c1ccccc1,60*,7,3,0.042
Cc1cc(C)cc(Nc2nc3c(S(=O)(=O)c4ccccc4)nnn3c3ccccc23)c1,3,11,1,0.52
CC(C)Cn1nc(NC(=O)c2cccs2)c2cc3ccccc3nc21,nt,nt,-2,nt
CCOC(=O)c1c(-c2cccs2)csc1NC(C)=O,10,-16,0,-1.4
CCOC(=O)c1cc2c(ccn2C)n1Cc1ccccc1Cl,69*,-4,0,-0.61
O=S(=O)(NCc1ccc(Cl)cc1)c1ccc(Cl)nc1,13,1,1,nt
CCOc1ccccc1-n1c(CN2CCN(C(=O)c3ccco3)CC2)nc2ccccc2c1=O,70*,-6,-2,nt
Cc1cc(Nc2nc3ccccc3nc2Cl)n(-c2ccccc2C)n1,63*,20,0,nt
COc1ccc(-c2cnc(N)nc2-c2ccc(OC)cc2O)cc1,-9,12,-1,0.57
Nc1nc(SCc2c(F)cccc2Cl)[nH]c(=O)c1-c1ccccc1,-8,4,0,0.026
Nc1nc(-c2ccc3c(c2)CCCC3)cs1,81*,-2,1,nt
O=C(COc1ccc(S(=O)(=O)Nc2ccccc2)cc1)NCc1ccncc1,-2,2,2,0.093
O=C(c1ccc(N2CCNCC2)cc1)c1cccnc1,12,-2,0,nt
CNC(=S)N/N=C/c1cccc(OCc2ccccc2F)c1,67*,9,0,0.04
COc1ccccc1N1C(=O)CC(Sc2ccccc2N)C1=O (centres undefined),nt,nt,-1,nt
Cc1ccc(SCc2cn3c(C)csc3n2)cc1,74*,1,1,nt
